Calls of active or inactive are those of the source. Unless noted, the rule behind the calls is not given here.
Experiments:
[1] = A549 cell viability effects, profiling panel, calcein-AM fluorescence, 48 h, basal (AID 1162); conditions: higher = more signal; note: test concentration not given here
[2] = adipocyte viability effects, profiling panel, cell-based, 3T3-L1 adipocytes, calcein-AM fluorescence, 48 h, basal (AID 1163); conditions: 3T3-L1 adipocytes viability, higher = more signal; note: test concentration not given here
[3] = HepG2 cell viability effects, profiling panel, calcein-AM fluorescence, 48 h, basal (AID 1164); conditions: higher = more signal; note: test concentration not given here
[4] = MM1S cell viability effects, profiling panel, calcein-AM fluorescence, 48 h, basal (AID 1165); conditions: higher = more signal;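 note: viability of MM1S multiple myeloma cells under basal unstimulated conditions; test concentration not given here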
[5] = basal RPMI8226 viability, no added stimulus, profiling panel, cell-based, calcein-AM fluorescence, 48 h, PK04 Diversity Set (AID 1166); conditions: RPMI8226 myeloma viability, higher = more signal;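 note: cells grown under basal conditions without added stimulus; test concentration not given here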
[6] = basal HepG2 mitochondrial membrane potential changes, profiling panel, cell-based, JC-1 fluorescence, 24 h, 100 nL compound (AID 1167); conditions: higher = more signal; note: test concentration not given here
[7] = basal 3T3-L1 adipocyte mitochondrial potential changes, profiling panel, cell-based, JC-1 fluorescence, 3T3-L1 adipocytes, 24 h, 100 nL compound (AID 1168); conditions: JC-1 mitochondrial fluorescence, higher = more signal, called active from +8 up or from −8 down; note: test concentration not given here
[8] = basal RPMI8226 mitochondrial membrane potential changes, profiling panel, cell-based, JC-1 fluorescence, 24 h, 100 nL compound (AID 1169); conditions: RPMI8226 myeloma, JC-1 mitochondrial potential fluorescence, higher = more signal; note: test concentration not given here
[9] = basal MM1S mitochondrial membrane potential changes, profiling panel, cell-based, JC-1 fluorescence, 24 h, 100 nL compound (AID 1170); conditions: higher = more signal; note: test concentration not given here
[10] = A549 lung cancer cell viability effects, profiling panel, resazurin fluorescence, 24 h, PK04 Diversity Set (AID 1171); conditions: higher = more signal, called active from +8 up or from −8 down; note: test concentration not given here
[11] = HepG2 liver cancer cell viability effects, profiling panel, resazurin fluorescence, 24 h, PK04 Diversity Set (AID 1172); conditions: higher = more signal; note: test concentration not given here
[12] = basal S. cerevisiae growth modulation, no modifier, primary screen, OD600, strain BY4716, 24 h, basal condition (AID 1173); conditions: OD600, 24 h, higher = more signal, called active from +8 up or from −8 down
[13] = MM1S myeloma cell viability, profiling panel, resazurin fluorescence, basal, 24 h, PK04 Diversity Set (AID 1174); conditions: higher = more signal, called active from +8 up or from −8 down;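 note: MM1S multiple myeloma cell line; test concentration not given here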
[14] = biological target: Dihydroorotate dehydrogenase (quinone), mitochondrial (Plasmodium falciparum (isolate 3D7)) (UniProt Q08210); experiment: PfDHODH enzyme inhibitors, primary screen, biochemical, C-terminal His tag, absorbance 600 nm (AID 1175); conditions: DCIP absorbance 600 nm, higher = more signal, called active from +8 up or from −8 down;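 note: recombinant parasite enzyme with a five histidine tag at its C terminus; test concentration not given here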
Sequence of Dihydroorotate dehydrogenase (quinone), mitochondrial (Plasmodium falciparum (isolate 3D7)) (Q08210 whole entry, looked up): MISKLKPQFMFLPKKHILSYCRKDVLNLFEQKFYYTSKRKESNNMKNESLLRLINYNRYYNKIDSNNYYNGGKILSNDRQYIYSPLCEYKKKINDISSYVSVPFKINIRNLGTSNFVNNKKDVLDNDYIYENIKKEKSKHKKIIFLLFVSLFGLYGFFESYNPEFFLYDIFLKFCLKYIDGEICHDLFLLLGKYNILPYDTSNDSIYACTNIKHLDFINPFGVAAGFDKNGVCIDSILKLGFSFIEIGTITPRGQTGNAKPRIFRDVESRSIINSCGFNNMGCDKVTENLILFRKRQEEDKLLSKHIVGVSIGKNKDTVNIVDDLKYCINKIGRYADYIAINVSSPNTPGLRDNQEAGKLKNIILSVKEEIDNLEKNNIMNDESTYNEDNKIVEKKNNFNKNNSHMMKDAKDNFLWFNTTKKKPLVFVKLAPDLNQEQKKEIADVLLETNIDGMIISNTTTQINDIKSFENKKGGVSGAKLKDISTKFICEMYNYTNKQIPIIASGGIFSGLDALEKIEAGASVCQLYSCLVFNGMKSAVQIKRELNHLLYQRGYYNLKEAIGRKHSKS

[15] = P. aeruginosa biofilm formation inhibitors, primary screen, strain PAO1, LB-PBS medium, absorbance 600 nm (AID 1176); note: test concentration not given here; conditions: P. aeruginosa PAO1 growth/biofilm, A600, 12 h; higher = more signal
[16] = S. cerevisiae RM11-1a growth modifiers, primary screen, strain RM11-1a, OD600, basal, 24 h (AID 1177); conditions: OD600, 24 h, higher = more signal, called active from +8 up or from −8 down;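 note: cultures grown under basal conditions with no added stressor; test concentration not given here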
[17] = E. coli acrAB mutant growth effects, primary screen, E. coli filamentation inducers, strain DRC39, OD650, 24 h (AID 1178); conditions: higher = more signal, called active from +8 up or from −8 down;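 note: growth measured as culture turbidity by optical density at 650 nm; test concentration not given here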
[18] = E. coli acrAB mutant growth effects, primary screen, E. coli filamentation inducers, strain DRC39, OD650, 48 h (AID 1179);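 note: screen aims at cell division blockers that make cells filament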; conditions: E. coli DRC39 delta-acrAB growth, higher = more signal, called active from +8 up or from −8 down
[19] = RPMI8226 myeloma cell viability, profiling panel, resazurin fluorescence, basal, 24 h, PK04 Diversity Set (AID 1180); conditions: higher = more signal;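 note: RPMI8826 multiple myeloma cell line at 5000 cells per well; test concentration not given here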
[20] = biological target: E3 ubiquitin-protein ligase XIAP (Homo sapiens) (UniProt P98170); experiment: XIAP binders, primary screen, biophysical, small-molecule microarray, fluorescence 635 nm (AID 1181); conditions: small-molecule microarray binding, higher = more signal;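 note: score merges 667 nm emission and signal to noise over triplicate slides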
Sequence of E3 ubiquitin-protein ligase XIAP (Homo sapiens) (P98170 whole entry, looked up): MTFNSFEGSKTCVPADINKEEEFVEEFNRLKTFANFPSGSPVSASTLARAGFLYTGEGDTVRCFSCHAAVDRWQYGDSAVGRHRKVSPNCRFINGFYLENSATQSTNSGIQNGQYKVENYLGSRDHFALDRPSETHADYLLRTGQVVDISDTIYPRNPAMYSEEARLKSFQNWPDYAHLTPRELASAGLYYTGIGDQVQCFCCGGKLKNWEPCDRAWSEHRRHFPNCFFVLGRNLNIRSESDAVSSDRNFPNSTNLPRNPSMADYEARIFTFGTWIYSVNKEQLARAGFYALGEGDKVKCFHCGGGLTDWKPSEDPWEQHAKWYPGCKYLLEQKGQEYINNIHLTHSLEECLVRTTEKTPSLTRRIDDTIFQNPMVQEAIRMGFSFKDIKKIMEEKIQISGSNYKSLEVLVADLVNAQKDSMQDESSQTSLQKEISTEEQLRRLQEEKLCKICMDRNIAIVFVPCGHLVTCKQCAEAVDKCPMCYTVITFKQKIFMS

Structure (SMILES)	z-score [1]	z-score [2]	z-score [3]	z-score [4]	z-score [5]	z-score [6]	z-score [7]	z-score [8]	z-score [9]	z-score [10]	z-score [11]	z-score [12]	z-score [13]	composite z-score [14]	z-score [15]	z-score [16]	z-score [17]	z-score [18]	z-score [19]	composite z-score [20]
COc1cc(CO)cc(I)c1O[C@H]1C=C(C(=O)NCCO)C[C@@H](N(Cc2ccc(F)cc2)C(=O)C2CCCO2)[C@@H]1O (stereo not given in full)	0.656	0.284	0.364	0.87	0.577	1.04	0.195 (inactive)	-0.899	0.578	-0.409 (inactive)	0.266	-1.96 (inactive)	0.695 (inactive)	-0.737 (inactive)	0.507 (inactive)	-0.254 (inactive)	2.94 (inactive)	2.03 (inactive)	0.562	-0.165
Cc1ccc(F)cc1S(=O)(=O)N[C@@H]1CCN(Cc2ccc(Oc3ccccc3)cc2)C1	-1.26	-0.119	-1.25	-3.43	-3.16	0.998	0.546 (inactive)	-1.19	-2.3	-0.214 (inactive)	-0.971	-17.3 (active)	-0.627 (inactive)	0.255 (inactive)	-0.177 (inactive)	-9.2 (active)	-5.2 (inactive)	-4.66 (inactive)	-0.942	-0.13
CC(=O)NCCCC[C@@H]1NC(=O)[C@@H]2C[C@H](C(=O)O)[C@H](c3ccc(O)cc3)N2C1=O	0.0665	0.384	-0.552	0.421	-0.105	-1.14	-0.352 (inactive)	0.667	0.237	-0.179 (inactive)	-0.253	0.929 (inactive)	0.699 (inactive)	0.435 (inactive)	-0.819 (inactive)	0.88 (inactive)	0.0763 (inactive)	-0.301 (inactive)	0.517	-0.0796
C[C@]1(C(=O)NC2CC2)c2ccccc2C(=O)N(Cc2ccc(OC(F)(F)F)cc2)[C@H]1c1ccc(CO)cc1	-0.176	-0.138	0.415	-0.105	0.142	2.32	-0.116 (inactive)	0.917	-0.316	0.306 (inactive)	-0.268	-0.708 (inactive)	0.191 (inactive)	0.0758 (inactive)	-0.109 (inactive)	-0.474 (inactive)	0.0997 (inactive)	0.054 (inactive)	-0.254	-0.225
COCCOC(=O)N1C(=O)[C@@]2(c3cc(C#Cc4ccc(OC)cc4)ccc31)[C@H](C(=O)NC[C@H](O)c1ccccc1)[C@H]1C(=O)O[C@H](c3ccccc3)[C@H](c3ccccc3)N1[C@@H]2c1ccc(O)cc1	-0.24	0.711	-0.862	-2.08	-2.34	-2.11	1.54 (inactive)	-0.723	0.122	0.397 (inactive)	-0.857	-0.11 (inactive)	-1.09 (inactive)	-0.352 (inactive)	1.34 (inactive)	0.552 (inactive)	-0.365 (inactive)	-0.736 (inactive)	-1.32	0.261
O=C1NC(=O)C2C1C=CC(C(O)c1c(F)cccc1Cl)N2Nc1ccccn1 (stereo not given)	0.0619	-0.92	0.0038	0.312	-0.825	-1.05	-0.957 (inactive)	-0.517	0.15	-0.609 (inactive)	-1.73	1.19 (inactive)	-1.65 (inactive)	0.722 (inactive)	0.543 (inactive)	-0.0601 (inactive)	-0.883 (inactive)	-0.0739 (inactive)	-1.74	0.118
C=C(/C=C/CNS(=O)(=O)c1ccc(C)cc1)[C@H](O)[C@H]1CCCN1S(=O)(=O)c1ccccc1[N+](=O)[O-]	0.623	0.581	-0.291	-1.28	-0.264	-1.79	-0.221 (inactive)	-0.525	-0.0633	0.594 (inactive)	-0.0339	0.587 (inactive)	0.113 (inactive)	0.858 (inactive)	-0.447 (inactive)	1.41 (inactive)	1.45 (inactive)	0.579 (inactive)	0.0925	-0.0582
CCCCC(=C=CC[C@@H](O)c1ccc(OCCO)cc1)C[C@@H](O)COCc1ccccc1	2.64	0.716	2.15	-1.35	-0.586	0.605	-0.0104 (inactive)	0.178	-1.18	0.812 (inactive)	0.931	-5.91 (inactive)	-0.301 (inactive)	-2.29 (inactive)	0.637 (inactive)	-3.31 (inactive)	1.9 (inactive)	1.55 (inactive)	-0.342	0.124
COc1ccccc1CN1C(=O)c2ccccc2[C@@H](C(=O)NC(C)C)[C@@H]1c1ccc(CO)cc1	1.66	0.611	1.95	0.472	0.717	1.63	-0.41 (inactive)	0.652	-0.365	2.35 (inactive)	1.1	-0.186 (inactive)	1.1 (inactive)	-0.469 (inactive)	-0.963 (inactive)	-0.108 (inactive)	0.686 (inactive)	0.0549 (inactive)	1.17	0.0251
C=C(CCCC)C(=O)CC[C@@H](OC(=O)c1cccnc1)c1ccccc1OCCO	-0.528	0.101	-0.14	-3.21	-2.92	0.0547	0.361 (inactive)	-0.754	-1.33	0.335 (inactive)	0.0748	-3.02 (inactive)	-1.22 (inactive)	-2.63 (inactive)	-0.153 (inactive)	0.231 (inactive)	0.604 (inactive)	0.448 (inactive)	-2.39	0.0325
CCOC(=O)[C@H]1C/C=C/C[C@H](C(=O)OCC)C(=O)O[C@H]2[C@@H](OC)O[C@H](CO)[C@@H](OC(=O)CCc3ccccc3)[C@@H]2OC1=O	0.837	0.342	0.957	0.269	0.331	0.957	0.352 (inactive)	0.655	-0.533	-0.553 (inactive)	-0.144	-1.08 (inactive)	0.204 (inactive)	-0.915 (inactive)	0.759 (inactive)	-0.143 (inactive)	0.735 (inactive)	0.558 (inactive)	0.116	0.023
NC(=O)N1C(=O)C2C(C1=O)C1C=C(CCCO)C2C(c2cccs2)N1Cc1cc2c(cc1Br)OCO2 (stereo not given)	0.89	1.46	0.78	0.0067	0.695	1.01	0.111 (inactive)	-0.11	-0.214	0.514 (inactive)	0.652	-2.37 (inactive)	0.271 (inactive)	-1.72 (inactive)	-0.259 (inactive)	0.0427 (inactive)	0.18 (inactive)	0.0419 (inactive)	0.645	-0.267
CC[C@@H]1[C@H]2C3C(=O)N(CC)C(=O)C3CC(=O)[C@H]2[C@H](c2ccc(C)cc2)N1S(=O)(=O)c1ccc(C)cc1 (stereo not given in full)	-0.138	-0.303	-0.581	0.453	-0.144	0.248	0.438 (inactive)	0.485	-1.02	-0.0875 (inactive)	-0.881	0.252 (inactive)	-0.25 (inactive)	-0.0972 (inactive)	-0.144 (inactive)	0.561 (inactive)	-0.339 (inactive)	0.25 (inactive)	-0.695	-0.119
COC(=O)C1(Cc2ccccc2)C=C2C(=C(C(C)C)C(=O)C2C)CN1 (stereo not given)	-0.859	0.575	-1.75	-1.89	-1.53	-1	-1.76 (inactive)	0.838	0.0816	-1.33 (inactive)	-0.88	0.736 (inactive)	-2.2 (inactive)	-1.72 (inactive)	1.35 (inactive)	0.905 (inactive)	-0.999 (inactive)	-0.927 (inactive)	-1.59	0.0493
COCCCNC(=O)[C@@H]1c2ccccc2C(=O)N(Cc2ccccc2C(F)(F)F)[C@H]1c1ccc(CO)cc1	2.1	1.29	1	0.7	0.237	2.55	-0.0216 (inactive)	-0.213	0.872	1.8 (inactive)	0.816	-0.756 (inactive)	1.51 (inactive)	-0.955 (inactive)	-0.727 (inactive)	0.186 (inactive)	0.414 (inactive)	0.0948 (inactive)	1.48	-0.138
[N-]=[N+]=NCc1ccccc1C[C@@]1(C(=O)NCCN2CCOCC2)N=C(c2ccc(OCCCO)cc2)O[C@@H]1c1ccccc1N=[N+]=[N-]	-1.6	1.61	-1.05	-1.31	-3.68	0.862	-1.38 (inactive)	-0.923	-1.12	-0.0172 (inactive)	-0.61	-1.22 (inactive)	-0.37 (inactive)	0.699 (inactive)	0.124 (inactive)	-0.304 (inactive)	0.647 (inactive)	-0.456 (inactive)	-0.0843	0.318
COc1ccc(C(O)C2C=CC3C(=O)N(C)C(=O)C3N2N2CCCCC2)cc1 (stereo not given)	-0.972	0.0526	0.133	-0.207	-0.0882	-0.49	0.0216 (inactive)	-0.176	0.188	0.014 (inactive)	-0.197	0.381 (inactive)	-0.8 (inactive)	0.0624 (inactive)	0.49 (inactive)	-0.378 (inactive)	-0.584 (inactive)	-0.858 (inactive)	-0.267	0.0728
COc1ccc([Si](C)(C)[C@H]2[C@H](CCn3cc(CCO)nn3)O[C@@]3(C(=O)N(Cc4ccc(N5C(=O)c6cccc7cccc5c67)cc4)c4ccccc43)[C@@H]2C)cc1	-1.61	1.36	-4.11	-2.56	-4.29	-0.0483	-0.712 (inactive)	-1.09	-2.18	-2.57 (inactive)	-2.42	0.0502 (inactive)	-5.99 (inactive)	-1.14 (inactive)	0.519 (inactive)	1.66 (inactive)	0.528 (inactive)	0.251 (inactive)	-5.65	0.0636

From PubChem BioAssay
